# Measured values reported in the supplement of paper PMC10127200.
# Counter-ions that a name gives are not always drawn.
# Test system: 786-O
# Experiment: Euclidean distance of Cell Painting phenotypic profile (signed KS, 77 features) to DMSO centroid (dimensionless distance); 5 or 10 uM (library dependent); higher = stronger phenotypic change vs DMSO (phenoactivity)
# Conditions: 48 h
# Summary of the method: (§1)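 Stained cells were imaged confocally at 20X with 9 fields per well, after 48 h of exposure to library compounds at 10 or 5 uM (set by library; 0.1% DMSO final). The cells were five cancer lines and a healthy fibroblast line. From the images, Harmony extracted 77 features, each expressed as a signed Kolmogorov-Smirnov statistic relative to same-plate vehicle wells. Phenoactivity is measured as Euclidean distance to the median vehicle profile, using plate-position-corrected, correlation-weighted profiles averaged across replicates at the top dose.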
row,SMILES,Euclidean distance
1,Cc1c(Cn2c(C)nc3c(C(=O)O)cc(N4CCOCC4)cc32)cccc1C(F)(F)F,2.39
2,CCn1cc(C(=O)O)c(=O)c2cc(F)c(N3CCN(C)CC3)cc21 [Pefloxacin Mesylate Dihydrate],1.52
3,CCC(=O)O[C@@H](O[P@](=O)(CCCCc1ccccc1)CC(=O)N1C[C@H](C2CCCCC2)C[C@H]1C(=O)O)C(C)C [Fosinopril Sodium],1.19
4,CCCC(=O)Nc1ccc(OCC(O)CNC(C)C)c(C(C)=O)c1 (stereo not given) [Acebutolol HCl],0.96
5,Cc1c(-c2ccc(O)cc2)n(Cc2ccc(OCCN3CCCCCC3)cc2)c2ccc(O)cc12 [Bazedoxifene HCl],5.12

# Test system: A549
# Experiment: as above
# Conditions: 48 h
# Summary of the method: as §1
row,SMILES,Euclidean distance
1,CCCC(=O)OCOC(=O)C1=C(C)NC(C)=C(C(=O)OC)C1c1cccc(Cl)c1Cl (stereo not given) [Clevidipine Butyrate],0.675
2,COc1ccc(CNCc2cccc3ccccc23)cc1,1.46
3,CC[C@H](c1ccc(O)cc1)[C@@H](CC)c1ccc(O)cc1 [Hexestrol],1.07
4,CN[C@@H](C)C(=O)N[C@H](C(=O)N1CCC[C@H]1C(=O)Nc1snnc1-c1ccccc1)C1CCCCC1,1.58
5,O=C(O[C@@H]1C[C@@H]2C[C@H]3C[C@H](C1)N2CC3=O)c1c[nH]c2ccccc12 [Dolasetron Mesylate],0.793
6,CCC(C)n1ncn(-c2ccc(N3CCN(c4ccc(OCC5COC(Cn6cncn6)(c6ccc(Cl)cc6Cl)O5)cc4)CC3)cc2)c1=O (stereo not given) [Itraconazole],2.48
7,Cc1ccc(NC(=O)c2ccc(CN3CCN(C)CC3)cc2)cc1Nc1nc(-c2cccnc2)cs1 [Masitinib (AB1010)],2.76
8,Cn1cnc2c1c(=O)[nH]c(=O)n2C [Theobromine],0.658
9,NC(=O)c1cn(Cc2c(F)cccc2F)nn1 [Rufinamide],1.42
10,CN(C)C(=O)COC(=O)Cc1ccc(OC(=O)c2ccc(NC(=N)N)cc2)cc1 [Camostat Mesilate],0.62
11,COc1ccc2cc3[n+](cc2c1OC)CCc1cc2c(cc1-3)OCO2 [Berberine Sulfate],2.46
12,Cc1cnc(Nc2ccc(OCCN3CCCC3)cc2)nc1Nc1cccc(S(=O)(=O)NC(C)(C)C)c1,4.4
13,COc1cc2nccc(Oc3ccc(NC(=O)NC4CC4)c(Cl)c3)c2cc1C(N)=O [Lenvatinib (E7080)],0.779
14,CC(=O)N1C[C@H](O)C[C@H]1C(=O)O [Oxaceprol],0.845
15,Cc1nc(C#Cc2ccnc(Cl)c2)c(C)n1-c1ccc(OC(F)(F)F)cc1,0.736
16,CO/N=C(\C(=O)N[C@@H]1C(=O)N2C(C(=O)O)=C(CSc3nc(=O)c(O)nn3C)CS[C@H]12)c1csc(N)n1 [Ceftriaxone Sodium Trihydrate],0.779
17,CO[C@@H]1[C@@H](O[C@@H]2O[C@H](C)[C@@H](O[C@H]3C[C@@](C)(O)[C@@H](OC(=O)CC(C)C)[C@H](C)O3)[C@H](N(C)C)[C@H]2O)[C@@H](CC=O)C[C@@H](C)[C@@H](O)/C=C/C=C/C[C@@H](C)OC(=O)C[C@H]1OC(C)=O [Josamycin],1.07
18,OCCN1CCN(CCCN2c3ccccc3Sc3ccc(Cl)cc32)CC1 [Perphenazine],2.47
19,CS(=O)(=O)c1cccc(C[C@H](NC(=O)c2c(Cl)cc3c(c2Cl)CCN(C(=O)c2ccc4ccoc4c2)C3)C(=O)O)c1 [Lifitegrast],0.823
20,N#CC(=C(/N)Sc1ccccc1N)/C(C#N)=C(\N)Sc1ccccc1N,1.18

row,SMILES,Euclidean distance
1,CNCc1cc(-c2ccccc2F)n(S(=O)(=O)c2cccnc2)c1 [Vonoprazan Fumarate (TAK-438)],0.5
2,CCN1CCN(Cc2ccc(Nc3ncc(F)c(-c4cc(F)c5nc(C)n(C(C)C)c5c4)n3)nc2)CC1 [Abemaciclib],4.37
3,Nc1nc2[nH]cnc2c(=S)[nH]1 [Thioguanine],2.5
4,CCC(=O)c1c(O)cc(O)cc1O [Flopropione],0.879
5,C[C@]12CCC(=O)C=C1CC[C@@H]1[C@@H]2[C@@H](O)C[C@@]2(C)[C@H]1CC[C@]2(O)C(=O)CO [Hydrocortisone],1.63
6,C[C@H](CS)C(=O)N1CCC[C@H]1C(=O)O [Captopril],1.13
7,FCOC(C(F)(F)F)C(F)(F)F [Sevoflurane],0.865
8,O=NN(CCCl)C(=O)NC1CCCCC1 [Lomustine],0.833
9,CC(C)[C@H]1CC[C@H](C(=O)N[C@H](Cc2ccccc2)C(=O)O)CC1 [Nateglinide],1.19
10,Cc1ccc(/C(=C\CN2CCCC2)c2cccc(/C=C/C(=O)O)n2)cc1 [Acrivastine],0.966
11,COCCCN1CCC(NC(=O)c2cc(Cl)c(N)c3c2OCC3)CC1 [Prucalopride Succinate],1.22
12,CN(C)Cc1c(C(=O)NCCOc2ccc(C(=O)NO)cc2)oc2ccccc12,4.31
13,Oc1c(Br)cc(Br)c2cccnc12 [Broxyquinoline],0.988
14,O=C(O)c1cc(=O)c2ccccc2o1 [Chromocarb],0.437
15,O=C1N=C(O)NC1(c1ccccc1)c1ccccc1 [Phenytoin sodium],0.743
16,Cc1c(Cn2c(C)nc3c(C(=O)O)cc(N4CCOCC4)cc32)cccc1C(F)(F)F,1.14
17,CCn1cc(C(=O)O)c(=O)c2cc(F)c(N3CCN(C)CC3)cc21 [Pefloxacin Mesylate Dihydrate],1.04
18,CCC(=O)O[C@@H](O[P@](=O)(CCCCc1ccccc1)CC(=O)N1C[C@H](C2CCCCC2)C[C@H]1C(=O)O)C(C)C [Fosinopril Sodium],0.719
19,CCCC(=O)Nc1ccc(OCC(O)CNC(C)C)c(C(C)=O)c1 (stereo not given) [Acebutolol HCl],0.8
20,Cc1c(-c2ccc(O)cc2)n(Cc2ccc(OCCN3CCCCCC3)cc2)c2ccc(O)cc12 [Bazedoxifene HCl],4.91
